Measured values reported in the OligoGym collection.
Further: reference of the scale not given here.

The sequences below were run against TEAD3 (assay: pooled miR-30 sensor sort-seq; sequence = guide strand). Conditions: shRNA.
In the case of TATAGCGTGCAATCAACTCATT, the sensor-assay potency score (higher = more potent) is reported as -1.09.
In the case of TTGTTCTGCAGGACACTGGCAG, the sensor-assay potency score (higher = more potent) is reported as -0.245.
With TTTAATATAGCGTGCAATCAAC the sensor-assay potency score (higher = more potent) was -1.47.
TTGATCATGTACTCGCACATGG was tested, and the sensor-assay potency score (higher = more potent) was 0.181.
TCTGACAGGATGATCTTCCGCC gave a sensor-assay potency score (higher = more potent) of 0.971.
In the case of TATGCAAACAGTGAGGACCTTC, the sensor-assay potency score (higher = more potent) is reported as -0.217.
In the case of TTGAGGTCGGCCCAGAACTTGA, the sensor-assay potency score (higher = more potent) is reported as -1.66.
Work on TACTCCCGCACCTTCTTCCGAG yielded a sensor-assay potency score (higher = more potent) of -0.896.
TTTGCCAAAGGAGCACACCTTG was tested, and the sensor-assay potency score (higher = more potent) was -1.16.
Work on TTTCTCGTCCGAGTCTTCCCCG yielded a sensor-assay potency score (higher = more potent) of -0.491.

These sequences were tested against TECPR1 in the same assay as above. Conditions: shRNA.
TTCCACTTCTTGTCTTTCGTGT was tested, and the sensor-assay potency score (higher = more potent) was 0.613.
TTCTTGTCTTTCGTGTAGGTGG was tested, and the sensor-assay potency score (higher = more potent) was -0.581.
Work on TGTGGTACCAGCAGTCACCGGC yielded a sensor-assay potency score (higher = more potent) of 0.193.
TTGTTGGACACGTGCTCCCAGC showed a sensor-assay potency score (higher = more potent) of -1.68.
With TTGGTCTCGTTCAGCACTGGGA the sensor-assay potency score (higher = more potent) was -0.998.
Sequence TCACCAACCATCTCAATCCAAC has a sensor-assay potency score (higher = more potent) of -1.66.
TTGTCTTTCGTGTAGGTGGCGG gave a sensor-assay potency score (higher = more potent) of -0.464.
For TAGATGTTACTGGTGCTGCTGG, the sensor-assay potency score (higher = more potent) was -0.642.
Sequence TTGAGGTCAATATTGGTCCAGG has a sensor-assay potency score (higher = more potent) of -0.869.
With TATGAGGCAGGGAAGTCGCTGG the sensor-assay potency score (higher = more potent) was -0.217.
TTCCACGGTATCTTCTGCGGTC gave a sensor-assay potency score (higher = more potent) of -0.344.

These sequences were tested against TEF in the same assay as above. Conditions: shRNA.
For TTCTTCTTGCGTCTTGTCCAGT, the sensor-assay potency score (higher = more potent) was -0.866.
In the case of TAGCTCTGCTACAGGCAGCAGC, the sensor-assay potency score (higher = more potent) is reported as -0.912.
For TTGCGTCTTGTCCAGTACTTTT, the sensor-assay potency score (higher = more potent) was -1.72.
TTGTCCAGTACTTTTCATCCTT gave a sensor-assay potency score (higher = more potent) of 0.089.
With TTTAGCTGCCACGTTGTTCTTC the sensor-assay potency score (higher = more potent) was -0.221.
For TATGGGATGGTCTTGTCCCAGA, the sensor-assay potency score (higher = more potent) was -1.26.
TTGGTGACTCTAGACTAGGTGT was tested, and the sensor-assay potency score (higher = more potent) was 0.324.
In the case of TACTTGGACACGATGGTCTTGC, the sensor-assay potency score (higher = more potent) is reported as -0.169.
For TCATCCTTCTGCTCGTCGGGGA, the sensor-assay potency score (higher = more potent) was 0.16.
In the case of TAGACTAGGTGTCTTGCCCTGC, the sensor-assay potency score (higher = more potent) is reported as -0.327.

Each sequence was assayed against TELO2 in the same assay as above. Conditions: shRNA.
TCCATCAGCACTGCCAGCCGGC was tested, and the sensor-assay potency score (higher = more potent) was -1.21.
Sequence TTTCTCAGCCACGTCCGCCAGC has a sensor-assay potency score (higher = more potent) of -1.03.
In the case of TTCTGGGTCATCACAAACTGGG, the sensor-assay potency score (higher = more potent) is reported as -0.844.
TTGGAGAGAGTCCACAACCGCC was tested, and the sensor-assay potency score (higher = more potent) was -1.23.
TGTAAGAACAGAAGCTTCTGGG showed a sensor-assay potency score (higher = more potent) of 0.738.
TTGCCCAGCAGCGTCTCCCGGA gave a sensor-assay potency score (higher = more potent) of -1.12.
With TAGTTGAGGGCATAGAACTGTG the sensor-assay potency score (higher = more potent) was -0.752.
TAGGCATCGATGTGGAAGCGAA gave a sensor-assay potency score (higher = more potent) of -1.36.
AAACTCATCATCGCTGTCCAGG gave a sensor-assay potency score (higher = more potent) of -1.32.
